About 18,000 (9%) of roughly 200,000 compounds were called active. The sample as a whole holds a higher share of actives than the screen did. Unmarked numbers belong to inactive results. Rule as the data show it: active = inhibition above about 50%; inactive = the rest.
Assay: antileishmanial activity against promastigotes – primary screen (AID 1063);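 also: promastigotes grown with compound for 44 hours at 28 °C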
Conditions: Leishmania major promastigotes, resazurin fluorescence viability; at 10 µM; stronger effect = higher value

SMILES	inhibition
O=C(CN1CCN(c2ccccc2F)CC1)c1ccc2c(c1)OCO2	8.93%
O=C(COc1cccc2ccccc12)Nc1cc(S(=O)(=O)N2CCOCC2)ccc1N1CCOCC1	61.2% (active)
C/C(=N\N)c1c(-c2ccccc2)c2cc(Br)ccc2[nH]c1=O	-1.92%
CC1(C)CC(=O)c2ccc(O)cc2O1	-5.54%
Cc1cc(C)cc(N(CC(=O)NCCSCc2ccco2)S(C)(=O)=O)c1	-4.83%
Cc1ccc2oc(=O)c3cnn(CC(=O)N(Cc4ccco4)C4CCCCC4)c3c2c1	22.1%
O=C(c1ccc(F)cc1)n1cc(C(=S)N2CCOCC2)c2ccccc21	-2.86%
O=C(O)CCn1c(SCc2cc(=O)n3ccccc3n2)nc2ccsc2c1=O	-0.88%
CCc1ccc(NC(=O)C(=O)N/N=C(\C)CC(=O)NCCOC)cc1	-2.29%
COC(=O)c1ccc(NC(=O)c2ccccc2NS(=O)(=O)c2ccccc2)cc1	-3.45%
Cc1nn(C)c(C)c1Sc1ccccc1N	-5.83%
CC1(C)CCCC2=C1CC1C(=O)N(c3ccccc3)C(=O)C1C2 (stereo not drawn)	4.86%
CC(=O)C1=C(C)NC2=C(C(=O)CC(C)(C)C2)C1C (stereo not drawn)	-3.1%
Nc1nc2n(n1)C(c1ccco1)CC(c1ccc(Cl)c(Cl)c1)N2 (stereo not drawn)	-1.56%
COc1ccc(C(=O)ON=C2c3ccccc3-c3ccccc32)cc1OC	-6.29%
O=C(Nc1ccc(N2C(=O)c3cccc4cccc(c34)C2=O)cc1)c1ccc(N2CCCCC2)c([N+](=O)[O-])c1	75% (active)
CCOC(=O)C(=Cc1ccccc1OC)C(=O)OCC	53.7% (active)
COc1ccc(-c2[nH]ncc2CN(C)Cc2cccnc2)c(F)c1	5.13%
O=C(CCN1C(=O)c2ccncc2C1=O)Nc1cc(F)ccc1F	-6.67%
CCOc1ccc(C(O)Cn2c(=N)n(CCN3CCCCC3)c3ccccc32)cc1 (stereo not drawn)	80.6% (active)
COc1cccc(C(=O)Nc2nc3ccc(S(C)(=O)=O)cc3s2)c1	16%
CCS(=O)(=O)c1ccc(O)c(NC(=O)COc2ccc(Cl)cc2)c1	-12.8%
N#Cc1c(N)nc2c3c(sc(=N)c2c1N)NC(=O)CC3c1ccccc1Cl (stereo not drawn)	75.7% (active)
O=C(c1cccc(F)c1)N1CCN(c2ccc([N+](=O)[O-])c(N3CCCCC3)c2)CC1	4.09%

SMILES	inhibition
Cc1ccc(C(=O)O)cc1NC(=O)c1ccc(Cn2nc(C)c(Cl)c2C)o1	-7.15%
CN1CCN(CCC(=O)N/N=C/C=C2\N(C)c3ccccc3C2(C)C)CC1	4.61%
Cc1nn(CC(=O)Nc2ccc3c(c2)OCO3)c(C)c1[N+](=O)[O-]	7.29%
CC(Sc1nnnn1C1CCCCC1)C(=O)O (stereo not drawn)	-5.74%
Cc1ccc(NC(=O)Cn2cccc2C2=NC(c3ccccc3)CO2)c(C)c1 (stereo not drawn)	77.4% (active)
CC1=NN(Cc2ccccc2)C(=O)/C1=C/c1ccc(N(C)C)cc1	-0.65%
COc1cccc(NC(=O)COC(=O)CCOc2ccccc2OC)c1	-0.7%
O=C(NCc1ccccc1)C1=C[C@@H](C2CCCCC2)C[C@@H](OCc2ccc(CO)cc2)O1	50.2% (active)
Cc1ccc(NC(=O)CSc2nc(CSc3ccc(C)cc3)cc(=O)[nH]2)cc1	-2.59%
COc1ccc(OC)c(C(c2nnnn2C(C)(C)C)N2CCc3ccccc3C2)c1 (stereo not drawn)	88.9% (active)
Cc1ccc(C(=O)Cn2cccn2)cc1	-1.93%
Cc1cc(C)c2nc(SCC(=O)N(C)C3CCS(=O)(=O)C3)cc(C)c2c1 (stereo not drawn)	0.72%
CCCc1[nH]nc2c1C(c1c(C)nn(-c3ccccc3)c1Cl)C(C#N)=C(N)O2 (stereo not drawn)	8.77%
Cc1ccc(S(=O)(=O)N(C)C)cc1NC(=O)c1ccccc1Br	-1.67%
O=C(CCS(=O)(=O)Cc1ccccc1)Nc1ccc2c(c1)OCCO2	-2.36%
Cc1cccc(C(=O)OC(C)CN2CCN(C)CC2)c1 (stereo not drawn)	3.94%
O=C(O)CCN(Cc1ccccc1)S(=O)(=O)c1c(Cl)cccc1Cl	-2.19%
O=C(O)c1ccn(COc2ccc(Br)cc2)n1	-6.55%
c1coc(CNc2ncnc3ccccc23)c1	32.3%
CCOC(=O)C1=C(CC)Nc2ccccc2N=C1NC(=O)c1cccc(S(=O)(=O)N2CCCC2)c1	72% (active)
CC(C)(C)C(=O)NC(NC(=S)Nc1ccc(S(N)(=O)=O)cc1)C(Cl)(Cl)Cl (stereo not drawn)	2.02%
O=C1Nc2ccc([N+](=O)[O-])cc2C1=Nc1cccc(CO)c1	51% (active)
O=C(c1cccc(F)c1)N1CCN(c2ccc([N+](=O)[O-])c3cccnc23)CC1	45.7%
O=C1CCCC2=C1C(c1ccccc1)n1c(s/c(=C/c3cccc(F)c3)c1=O)=N2 (stereo not drawn)	60.3% (active)

— PubChem BioAssay AID1063 (University of Pittsburgh Molecular Library Screening Center, 2008)
